ST2 inh – IL1RL1 inhibition; hit rate 2.3% among 78,000; AlphaLISA ST2-Fc/biotin-IL-33 interaction, 1 h; Q01638; inhibition, % for hits at 17 µM; in the data active means inhibition above about 30%
Target sequence (Q01638 whole entry, looked up): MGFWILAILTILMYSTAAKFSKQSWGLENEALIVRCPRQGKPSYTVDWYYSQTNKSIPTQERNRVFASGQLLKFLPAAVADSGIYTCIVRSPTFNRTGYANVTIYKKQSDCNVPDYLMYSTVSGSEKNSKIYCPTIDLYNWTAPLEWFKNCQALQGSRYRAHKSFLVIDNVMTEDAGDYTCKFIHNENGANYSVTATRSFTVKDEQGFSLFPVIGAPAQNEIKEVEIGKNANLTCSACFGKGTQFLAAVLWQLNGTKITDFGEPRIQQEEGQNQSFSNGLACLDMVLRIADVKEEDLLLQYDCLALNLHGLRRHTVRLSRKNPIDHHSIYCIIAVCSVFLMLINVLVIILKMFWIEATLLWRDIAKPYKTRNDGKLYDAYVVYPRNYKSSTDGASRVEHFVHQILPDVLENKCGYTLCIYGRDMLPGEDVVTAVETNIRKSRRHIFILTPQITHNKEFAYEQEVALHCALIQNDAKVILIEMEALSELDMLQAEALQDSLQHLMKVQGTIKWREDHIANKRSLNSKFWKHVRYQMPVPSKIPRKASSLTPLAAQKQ
Hits are given with their value. The entries come from a sample that favours hits as a whole.

For O=C(NCCc1cnccn1)C1(N2CCCCC2)Cc2ccccc2C1 the results were ST2 inh inactive.
Cn1cc(C(=O)NC2CCCCCC2)c2c3ccccc3n(C)c2c1=O was read as ST2 inh inactive.
NC12C[C@H]3C[C@@H](C1)CC(O)(C3)C2 was read as ST2 inh inactive.
`O=C(O)c1ccccc1C(=O)Nc1cc(C(F)(F)F)ccc1Cl` gave ST2 inh inactive.
Screening Cc1ccc(OCCN2CCC(C)CC2)c([N+](=O)[O-])c1 returned ST2 inh inactive.
CC(=O)n1cc(/C=C2/N=C(c3ccccc3)OC2=O)c2ccccc21 was read as ST2 inh 61.0%.
C=CCn1c(O)c(C2=c3cc(Br)ccc3=NC2=O)c2ccccc21 was read as ST2 inh 37%.
Screening O=C1NC2=C(C(=O)c3ccccc32)C(c2ccccc2)N1 (stereo not given) returned ST2 inh inactive.
For CC(=O)N1CCc2cc(Br)cc(S(=O)(=O)CCC(=O)N3CCc4ccccc43)c21 the results were ST2 inh inactive.
`O=C(O)CNc1cccc(C(=O)NCCc2ccncc2)c1` gave ST2 inh inactive.
COc1ccc(C)cc1NC(=O)c1cc2c(C)nn(-c3ccccc3)c2s1 was read as ST2 inh inactive.
Screening Cc1cccc(C(=O)Nc2cc([N+](=O)[O-])ccc2C)c1 returned ST2 inh inactive.
`COc1ccccc1-n1c(O)c(C=Nc2ccc(C)cc2)c2ccccc2c1=O` gave ST2 inh 34.0%.
For COc1ccccc1-n1c(SCc2ccccc2)nc2c(c1=O)SCC2 the results were ST2 inh inactive.
`CC(C)OC(=O)c1c(NC(=O)CSc2ncccn2)sc2c1CCCC2` gave ST2 inh inactive.
O=C1C2C3C=CC(C3)C2C(=O)N1Cc1ccc(F)cc1 (stereo not given) was read as ST2 inh inactive.
For Cc1ccn2c(=O)cc(COc3cccc(NC(=O)c4ccccc4)c3)nc2c1 the results were ST2 inh inactive.
`COc1ccc(C(=O)c2oc3ccccc3c2NC(=O)c2ccco2)cc1` gave ST2 inh 31%.
For CCN(CC)CCCNC(=O)C1C2C=CC3(CN(Cc4cccs4)C(=O)C13)O2 (stereo not given) the results were ST2 inh inactive.
CCCCNC(=O)NC(=O)c1c(Cl)nc(Cl)c([N+](=O)[O-])c1C was read as ST2 inh inactive.
CN1C[C@@H](NS(=O)(=O)c2ccccc2)C[C@H]1c1nc(-c2ccccc2)no1 was read as ST2 inh inactive.
For CCc1nccn1CCCNC1CCC2(CCNCC2)CC1 the results were ST2 inh inactive.
`CC(C)(C)C(=O)Nc1nc(-c2ccc(Br)cc2)cs1` gave ST2 inh inactive.
c1ccc2c(c1)[nH]c1nc(SCCCN3CCOCC3)nnc12 was read as ST2 inh inactive.
`Cc1ccc(-c2nc3cnccn3c2NC2CCCCC2)cc1` gave ST2 inh inactive.
Screening Cc1ccccc1-c1nnn(CC(=O)Nc2ccc(F)cc2)n1 returned ST2 inh inactive.
For Cc1ccc(NC(=O)c2cnccn2)c(Br)c1 the results were ST2 inh 39%.
Screening CN(C)c1ncc(CN2CCN(CCc3ccccc3)C(CCO)C2)s1 (stereo not given) returned ST2 inh inactive.
COc1ccc(C2CC(c3ccccc3)=NN2C(=O)c2ccc(F)cc2)cc1 (stereo not given) was read as ST2 inh inactive.
For Cc1ccccc1OCc1nnc(SCC(=O)NCCc2ccccc2)n1C the results were ST2 inh inactive.
CCCCc1ncc(CN2CCc3[nH]cnc3C2c2cccc(O)c2)[nH]1 (stereo not given) was read as ST2 inh 37%.
`COc1ccccc1C(=O)Nc1cccc(-c2nc3cc(C)ccc3o2)c1` gave ST2 inh inactive.
For O=[N+]([O-])c1ccc(S(=O)(=O)N2CCN(CCCc3ccccc3)CC2)cc1 the results were ST2 inh 34.0%.
`CC1=CC(=O)CC2C1(C)CCC(C)C2(C)CC/C(C)=C/C(=O)O` (stereo not given) gave ST2 inh inactive.
Screening COCC(=O)Nc1cccc(-c2ccc3c(c2)OCCO3)c1 returned ST2 inh inactive.
O=C(NCCN1CCOCC1)Nc1ccc(Cl)cc1 was read as ST2 inh inactive.
Screening COC(=O)C1=C(C)OC(N)=C(C#N)C1c1cccc(OC)c1 (stereo not given) returned ST2 inh inactive.
CN1C[C@@H](NS(=O)(=O)c2ccccc2)C[C@H]1c1nc(-c2ccc(Cl)cc2)no1 was read as ST2 inh inactive.
For NC(=O)Cc1c[nH]c2cccc(O)c12 the results were ST2 inh 101.0%.
For CN1/C(=C\C(=O)c2ccc([N+](=O)[O-])cc2)C(C)(C)c2ccccc21 the results were ST2 inh 36.0%.
`O=C1c2ccccc2C(=O)C1c1ccc(-c2ccccc2)cc1` gave ST2 inh inactive.
